Measured values taken from PubChem BioAssay AID1159580 (chemical genetic matrix, 2015).
Out of some 5,500 compounds screened, about 2,000 (36%) were called active. About 18% were inconclusive and are not listed. The list shows a part of the results. A number with no mark means an inactive call. No stated cut-off is given here; in the data, active means normalized growth mostly below about 0.91 (no sharp cut-off); inconclusive means no clear call, values can overlap the other calls; inactive means mostly above about 0.92.

Test: chemical genetic growth profiling, strain panel (AID 1159580);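 further: tested at 20 µM; growth read once vehicle control cultures reached saturation at 30 °C; 1 = growth at the plate median or of vehicle wells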
Details: growth OD

CCCCCCCCCCCC1=C(O)C(=O)C=C(O)C1=O
normalized growth (S. cerevisiae deletion strains, locus YJL168C, strain set2, stronger effect = lower value): 0.975
normalized growth (S. cerevisiae deletion strains, locus YJL187C, strain SWE1 (second series), stronger effect = lower value): 0.981
normalized growth (S. cerevisiae deletion strains, locus YJR043C, strain POL32, stronger effect = lower value): 0.584 (active)
normalized growth (S. cerevisiae deletion strains, locus YKL068W, stronger effect = lower value): 0.936 (active)
normalized growth (S. cerevisiae deletion strains, locus YKL085W, strain MDH1 (second series), stronger effect = lower value): 0.513 (active)
normalized growth (S. cerevisiae deletion strains, locus YKL085W, strain MDH1, stronger effect = lower value): 0.513 (active)
normalized growth (S. cerevisiae deletion strains, locus YKL160W, strain elf1, stronger effect = lower value): 0.805 (active)
normalized growth (S. cerevisiae deletion strains, locus YKR001C, strain vps1, stronger effect = lower value): 0.776 (active)
normalized growth (S. cerevisiae deletion strains, locus YKR026C, strain gcn3, stronger effect = lower value): 0.82 (active)
normalized growth (S. cerevisiae deletion strains, locus YKR091W, strain srl3, stronger effect = lower value): 0.911 (active)
normalized growth (S. cerevisiae deletion strains, locus YLL001W, strain dnm1, stronger effect = lower value): 0.502 (active)
normalized growth (S. cerevisiae deletion strains, locus YLL026W, stronger effect = lower value): 0.972
normalized growth (S. cerevisiae deletion strains, locus YLL041C, strain sdh2, stronger effect = lower value): 0.933
normalized growth (S. cerevisiae deletion strains, locus YLR027C, strain aat2, stronger effect = lower value): 0.839 (active)
normalized growth (S. cerevisiae deletion strains, locus YLR039C, strain RIC1, stronger effect = lower value): 0.296 (active)
normalized growth (S. cerevisiae deletion strains, locus YLR058C, strain SHM2, stronger effect = lower value): 1
normalized growth (S. cerevisiae deletion strains, locus YLR102C, strain apc9, stronger effect = lower value): 0.974
normalized growth (S. cerevisiae deletion strains, locus YLR221C, strain rsa3, stronger effect = lower value): 0.801 (active)
normalized growth (S. cerevisiae deletion strains, locus YLR258W, strain gsy2, stronger effect = lower value): 0.911 (active)
normalized growth (S. cerevisiae deletion strains, locus YLR262C, strain YPT6 (second series), stronger effect = lower value): 0.477 (active)
normalized growth (S. cerevisiae deletion strains, locus YLR262C, strain YPT6, stronger effect = lower value): 0.414 (active)
normalized growth (S. cerevisiae deletion strains, locus YLR268W, strain sec22, stronger effect = lower value): 0.756 (active)
normalized growth (S. cerevisiae deletion strains, locus YLR320W, strain mms22, stronger effect = lower value): 0.83 (active)
normalized growth (S. cerevisiae deletion strains, locus YLR330W, strain CHS5, stronger effect = lower value): 0.842 (active)
normalized growth (S. cerevisiae deletion strains, locus YLR342W, strain FKS1 (second series), stronger effect = lower value): 0.886
normalized growth (S. cerevisiae deletion strains, locus YLR342W, strain FKS1, stronger effect = lower value): 0.72 (active)
normalized growth (S. cerevisiae deletion strains, locus YLR357W, strain rsc2, stronger effect = lower value): 0.441 (active)
normalized growth (S. cerevisiae deletion strains, locus YLR370C, strain arc18, stronger effect = lower value): 0.242 (active)
normalized growth (S. cerevisiae deletion strains, locus YLR371W, strain rom2, stronger effect = lower value): 0.945
normalized growth (S. cerevisiae deletion strains, locus YLR384C, strain iki3, stronger effect = lower value): 0.989
normalized growth (S. cerevisiae deletion strains, locus YLR418C, strain cdc73, stronger effect = lower value): 0.819 (active)
normalized growth (S. cerevisiae deletion strains, locus YML016C, strain PPZ1, stronger effect = lower value): 0.991
normalized growth (S. cerevisiae deletion strains, locus YML032C, strain rad52, stronger effect = lower value): 0.882 (active)
normalized growth (S. cerevisiae deletion strains, locus YML120C, strain ndi1, stronger effect = lower value): 0.952
normalized growth (S. cerevisiae deletion strains, locus YML124C, strain tub3, stronger effect = lower value): 0.975
normalized growth (S. cerevisiae deletion strains, locus YMR058W, strain fet3, stronger effect = lower value): 0.0857 (active)
normalized growth (S. cerevisiae deletion strains, locus YMR078C, strain ctf18, stronger effect = lower value): 0.96
normalized growth (S. cerevisiae deletion strains, locus YMR125W, strain sto1, stronger effect = lower value): 0.832 (active)
normalized growth (S. cerevisiae deletion strains, locus YMR129W, stronger effect = lower value): 0.883 (active)
normalized growth (S. cerevisiae deletion strains, locus YMR205C, strain PFK2, stronger effect = lower value): 0.901
normalized growth (S. cerevisiae deletion strains, locus YMR223W, strain ubp8, stronger effect = lower value): 0.87 (active)
normalized growth (S. cerevisiae deletion strains, locus YMR231W, strain pep5, stronger effect = lower value): 0.69 (active)
normalized growth (S. cerevisiae deletion strains, locus YMR263W, strain SAP30, stronger effect = lower value): 0.766 (active)
normalized growth (S. cerevisiae deletion strains, locus YMR307W, strain GAS1, stronger effect = lower value): 0.378 (active)
normalized growth (S. cerevisiae deletion strains, locus YNL067W, strain RPL9B, stronger effect = lower value): 0.823 (active)
normalized growth (S. cerevisiae deletion strains, locus YNL071W, strain lat1, stronger effect = lower value): 0.912 (active)
normalized growth (S. cerevisiae deletion strains, locus YNL128W, strain TEP1, stronger effect = lower value): 0.683 (active)
normalized growth (S. cerevisiae deletion strains, locus YNL209W, strain ssb2, stronger effect = lower value): 0.61 (active)
normalized growth (S. cerevisiae deletion strains, locus YNL233W, strain BNI4, stronger effect = lower value): 0.857 (active)
normalized growth (S. cerevisiae deletion strains, locus YNL248C, strain rpa49, stronger effect = lower value): 0.757 (active)
normalized growth (S. cerevisiae deletion strains, locus YNL250W, strain rad50, stronger effect = lower value): 0.738 (active)
normalized growth (S. cerevisiae deletion strains, locus YNL271C, strain bni1, stronger effect = lower value): 0.636 (active)
normalized growth (S. cerevisiae deletion strains, locus YNL298W, strain CLA4, stronger effect = lower value): 0.66 (active)
normalized growth (S. cerevisiae deletion strains, locus YNL307C, strain MCK1, stronger effect = lower value): 0.857 (active)
normalized growth (S. cerevisiae deletion strains, locus YNL322C, strain KRE1 (second series), stronger effect = lower value): 0.922
normalized growth (S. cerevisiae deletion strains, locus YNR049C, strain mso1, stronger effect = lower value): 0.638 (active)
normalized growth (S. cerevisiae deletion strains, locus YNR052C, strain pop2, stronger effect = lower value): 0.866 (active)
normalized growth (S. cerevisiae deletion strains, locus YOL012C, strain htz1): 0.529
normalized growth (S. cerevisiae deletion strains, locus YOL147C, strain pex11, stronger effect = lower value): 0.871 (active)
normalized growth (S. cerevisiae deletion strains, locus YOR001W, strain rrp6, stronger effect = lower value): 0.86 (active)
normalized growth (S. cerevisiae deletion strains, locus YOR061W, strain CKA2, stronger effect = lower value): 0.986
normalized growth (S. cerevisiae deletion strains, locus YOR069W, strain VPS5, stronger effect = lower value): 0.983
normalized growth (S. cerevisiae deletion strains, locus YOR070C, strain gyp1, stronger effect = lower value): 0.97
normalized growth (S. cerevisiae deletion strains, locus YOR080W, strain dia2, stronger effect = lower value): 0.946
normalized growth (S. cerevisiae deletion strains, locus YOR083W, strain WHI5, stronger effect = lower value): 0.807 (active)
normalized growth (S. cerevisiae deletion strains, locus YOR106W, strain vam3, stronger effect = lower value): 0.637 (active)
normalized growth (S. cerevisiae deletion strains, locus YOR136W, strain idh2, stronger effect = lower value): 0.919 (active)
normalized growth (S. cerevisiae deletion strains, locus YOR144C, strain elg1, stronger effect = lower value): 0.877 (active)
normalized growth (S. cerevisiae deletion strains, locus YOR184W, strain ser1, stronger effect = lower value): 0.875
normalized growth (S. cerevisiae deletion strains, locus YOR265W, strain rbl2, stronger effect = lower value): 0.867 (active)
normalized growth (S. cerevisiae deletion strains, locus YOR270C, strain vph1, stronger effect = lower value): 0.298 (active)
normalized growth (S. cerevisiae deletion strains, locus YOR290C, strain snf2, stronger effect = lower value): 0.471 (active)
normalized growth (S. cerevisiae deletion strains, locus YOR316C, strain cot1, stronger effect = lower value): 0.999
normalized growth (S. cerevisiae deletion strains, locus YPL051W, strain arl3, stronger effect = lower value): 0.768 (active)
normalized growth (S. cerevisiae deletion strains, locus YPL055C, strain LGE1, stronger effect = lower value): 0.483 (active)
normalized growth (S. cerevisiae deletion strains, locus YPL078C, strain atp4, stronger effect = lower value): 0.647 (active)
normalized growth (S. cerevisiae deletion strains, locus YPL106C, strain sse1, stronger effect = lower value): 0.794 (active)
normalized growth (S. cerevisiae deletion strains, locus YPL240C, strain hsp82, stronger effect = lower value): 0.907 (active)
normalized growth (S. cerevisiae deletion strains, locus YPL241C, strain CIN2, stronger effect = lower value): 0.851 (active)
normalized growth (S. cerevisiae deletion strains, locus YPR119W, strain clb2, stronger effect = lower value): 0.986
normalized growth (S. cerevisiae deletion strains, locus YPR141C, strain kar3, stronger effect = lower value): 0.735 (active)
normalized growth (S. cerevisiae deletion strains, locus YPR163C, strain tif3, stronger effect = lower value): 0.977
normalized growth (S. cerevisiae deletion strains, locus YPR167C, strain met16, stronger effect = lower value): 0.846 (active)
normalized growth (S. cerevisiae deletion strains, strain wtn01, stronger effect = lower value): 0.871 (active)
normalized growth (S. cerevisiae strains, strain wild type, stronger effect = lower value): 0.693 (active)
